Shown are actives, neighbours in structure and some others; about 8.3% of the full set was active somewhere.
RORg inh – inhibitors of mouse ROR gamma transcriptional activity; Drosophila S2 Gal4-RORgamma UAS-luciferase reporter, 20 h; Potency, µM (titrated, usually from 53.6 µM), without a hit: at the top dose activity change, negative = inhibition, actives largely listed as inhibitors; actives 5.4% (n = 310,000); further: potency means the concentration at half of the fitted maximal effect; on the % scale 0 is the no-effect control and ±100 the full control effect; nearly all actives have a fitted effect of over 60% in size
Target sequence (P51450 whole entry, looked up, the tested form may be a part): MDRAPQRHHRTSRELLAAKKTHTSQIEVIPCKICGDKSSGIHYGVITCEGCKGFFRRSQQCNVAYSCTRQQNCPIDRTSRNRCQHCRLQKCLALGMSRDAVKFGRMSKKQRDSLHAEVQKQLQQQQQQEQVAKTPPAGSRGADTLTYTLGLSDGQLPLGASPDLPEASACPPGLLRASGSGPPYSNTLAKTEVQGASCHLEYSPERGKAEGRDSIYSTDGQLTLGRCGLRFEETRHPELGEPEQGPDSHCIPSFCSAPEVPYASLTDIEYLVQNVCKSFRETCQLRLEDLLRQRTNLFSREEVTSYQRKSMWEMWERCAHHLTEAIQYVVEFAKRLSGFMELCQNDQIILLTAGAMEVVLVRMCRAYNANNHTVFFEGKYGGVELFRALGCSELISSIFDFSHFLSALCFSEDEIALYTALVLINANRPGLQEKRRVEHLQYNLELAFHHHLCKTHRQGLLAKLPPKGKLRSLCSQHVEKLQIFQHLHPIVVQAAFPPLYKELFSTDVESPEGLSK
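Stable Schneider cell line, Gal4 DNA-binding domain fused to ROR gamma, UAS-luciferase. Cmpd 1 hr RT → CuSO4 700 uM final → 20 hr RT → luciferase reagent 10 min → luminescence.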
Giardia kill – kills Giardia lamblia | Giardia lamblia trophozoite viability | activity change, % at 7.66 µM, hits read low | actives 0.15% (n = 340,000); in the data active means activity change below about -80%; inconclusive means between about -30% and that limit;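 further: parasites exposed to compound for two days anaerobically before the ATP read; on the % scale 0 is the no-effect control and ±100 the full control effect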
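Luminescence from cellular ATP indicates surviving trophozoites (100 cells/well) following 48 hrs anaerobic compound treatment at 37 deg C; signal develops 15-30 min at room temperature.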
Gal4-VP16 FLuc – counter-screen for ROR gamma inhibitors: Gal4-VP16 reporter; Potency, µM (top dose mostly 53.6 µM), for the others: top-dose activity, negative = inhibition, actives largely listed as inhibitors; actives 3.5% (n = 310,000); Drosophila S2 Gal4-VP16 UAS-luciferase, luminescence, 20 h; AID 2546;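 further: Gal4-VP16 expression switched on by copper sulfate through the metallothionein promoter; potency means the concentration at half of the fitted maximal effect; on the % scale 0 is the no-effect control and ±100 the full control effect; nearly all actives have a fitted effect of over 50% in size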
SW480 rerep – DNA re-replication induction in SW480 cells. SW480 DNA re-replication, Hoechst DNA content imaging, 48 h. Potency, µM (doses to about 46.1 µM), for the others: at the top dose re-replication activation, most hits filed as activators. actives 1.8% (n = 340,000). AID 624297; further: potency means the concentration at half of the fitted maximal effect; % of control where 0% means no effect; nearly all actives have a fitted effect of over 55% in size
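Treated cells incubate 48 hr (37 C, 5% CO2), are stained 40 min with Hoechst, and nuclear fluorescence is enumerated; a rise in nuclei with high DNA signal marks re-replication.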
Chronic BCR inh – blocks chronic active B-cell receptor signaling. actives 0.05% (n = 340,000). Potency, µM (highest dose often 46.1 µM), for inactives: top-dose activity change, negative = inhibition, actives largely listed as inhibitors. ABC-DLBCL IkBa-CBG/CBR reporter, luminescence ratio, 4 h; active means well fitted inhibition curve with a large enough effect in the signal ratio, with a control signal flat, not every such curve was filed as active; inconclusive means small, poorly fitted or top-dose-only effect, or effect the other way, or a change in a side signal; the % refers to the signal ratio;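 further: potency means the concentration at half of the fitted maximal effect; plate controls were basal doxycycline-induced cells for no effect and cells given 10 µM MG132 for full effect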
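Doxycycline induced both beetle luciferases in TMD8 lymphoma cells; IKK-driven degradation limits the IkappaBalpha-fused green signal, while red luminescence normalises for cell number and nonspecific effects. Compounds tested up to 46 uM, 4 hrs.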
MCF10A rerep – DNA re-replication induction in MCF 10a cells; MCF 10A DNA re-replication, Hoechst nuclear intensity, 48 h; Potency, µM (titrated, usually from 46.1 µM), for inactives: at the top dose activity, positive = re-replication, actives largely listed as activators; actives 2.9% (n = 350,000); AID 624296; further: potency means the concentration at half of the fitted maximal effect; % of control where 0% means no effect; nearly all actives have a fitted effect of over 50% in size
* marks the source's active call; other numbers are inactive results; ? = inconclusive; . = no result given; [ ] = dose if it differs, or a comment. Unless noted, the call rests on the fitted dose curve; in most records, active means well fitted curve in the direction sought with a large enough effect; inconclusive means small, poorly fitted or top-dose-only effect, or another doubt; inactive means no such curve, though single readings can be large; an effect the other way counts as inactive or inconclusive.

SMILES	RORg inh	Giardia kill	Gal4-VP16 FLuc	SW480 rerep	Chronic BCR inh	MCF10A rerep
CN1C(=O)Cc2cc(S(=O)(=O)NCc3ccc(Cl)cc3)ccc21	.	.	.	.	0%	.
Nc1ccc(F)cc1F	-3%	.	-24%	.	.	.
Cc1ccccc1OCC(=O)NCCC1=CCCCC1	?	0	?	-80%	6%	-3%
CCCOc1ccc(C(=O)NNC(=S)NC(=O)c2ccccc2[N+](=O)[O-])cc1	18µM*	1	20µM*	14%	?	17%
O=c1c([N+](=O)[O-])cccn1Cc1cccc(Br)c1	13%	-85*	5%	-6%	5%	4%
COc1ccc(/C=C2/Sc3ccc(C(=O)NCCN4CCCCCC4)cc3NC2=O)cc1	?	-6	20µM*	?	10%	?
O=C(CC1S/C(=N/N=C/c2cccs2)NC1=O)Nc1ccccc1F (centres undefined)	8.9µM*	2	-23%	?	5%	-5%
O=C(COc1ccccc1)Nc1nnc(-c2ccccc2)o1	10µM*	-24	10µM*	8%	?	14%
COc1ccc(OC)c(S(=O)(=O)N2CCN(C(=O)NC3CCCCC3)CC2)c1	.	-16	.	?	2%	4%
Cc1cccc(C)c1NC(=O)/C(=C/c1ccco1)c1ccccc1	?	-5	13µM*	3%	?	-4%
COc1cc(/C=N/NC(=O)c2cc(-c3c(C)nn(-c4ccccc4)c3C)n[nH]2)ccc1O	?	0	-4%	?	-3%	21%
Cc1cc2cc(CNC(=S)Nc3ccc(OC(F)F)cc3)ccc2[nH]1	13µM*	-21	22µM*	-4%	?	?
CCOC(=S)SCc1cn2cccc(C)c2n1	14µM*	-12	-27%	-20%	-26%	-1%
CN1CCN(C(=O)CCCN2C(=O)/C(=C/c3cccc(Br)c3)SC2=S)CC1	?	61	-6%	?	?	23µM*
O=C(CCc1ccccc1)Nc1nnc(-c2cccs2)o1	6.3µM*	-6	10µM*	-3%	?	-6%
COc1ccc(OC)c(NC(=S)NCc2ccccc2OC)c1	7.1µM*	-28	-7%[10 µM]	1%	-2%	16%
CN(C)Cc1nnnn1-c1cccc(-n2nnnc2CN(C)C)c1	-17%	5	10%	?	10%	-4%
COc1ccccc1-c1c(-c2ccc(O)cc2O)n[nH]c1C(F)(F)F	?	-15	11%	-3%	?	-3%
O=C(Nc1ccccc1)Nc1ccc(F)c([N+](=O)[O-])c1	?	-18	3%	3%	2%	15µM*
Cc1ccccc1C(=O)NC(=S)NCCC1=CCCCC1	4µM*	-9	16µM*	-4%	?	?
Cc1cccc(NC(=O)CCCn2c(=S)[nH]c3ccccc3c2=O)c1	11µM*	-20	4%[10 µM]	5%	-25%	4%
Cc1nc(-c2cc(C#N)c(Sc3ccc(Cl)cc3Cl)nc2C)cs1	31%	4	-2%	3%	?	-18%
CCN(CC)c1ccc(/C=C/c2cc(-c3ccccc3)c3ccccc3n2)cc1	-38%	-19	1%	15µM*	13%	?
Cc1ccc(NC(=O)CC2S/C(=N/N=C3/NC(=O)CS3)NC2=O)cc1 (centres undefined)	?	9	-7%	-8%	-2%	-3%
CC(C)(C)c1ccc(OCCC(=O)OCC(=O)N2c3ccccc3NC(=O)C2(C)C)cc1	.	-8	.	-1%	-2%	1%
SMILES	RORg inh	Giardia kill	Gal4-VP16 FLuc	SW480 rerep	Chronic BCR inh	MCF10A rerep
Cc1nc(NC(=O)c2cncc(Br)c2)ccc1Br	-14%[1.91 µM]	5	14%	9%	4%	7%
O=C(c1cccc(C(=O)N(c2ccccn2)C2CCCCC2)c1)N(c1ccccn1)C1CCCCC1	16%	-7	-1%	4%	1%	6%
CCOC(=O)c1c(C)oc2ccc(OCc3cc(C(=O)OC)oc3C)cc12	-19%	-8	14%	29%	?	6.5µM*
O=C(Nc1nnc(-c2ccco2)o1)C1CC1	10µM*	36	?	1%	7%	-1%
Clc1ccc(/C=C/c2ncc3ccccn23)cc1	-4%	16	-1%	23µM*	14%	18µM*
C(#CC1C=CC2OC(c3ccccc3)OCC2O1)c1ccccc1 (centres undefined)	-11%[10 µM]	.	-3%[10 µM]	.	.	.
Cc1cc(C(=O)COC(=O)c2ccc[nH]c2=O)c(C)n1C1CC1	-19%	1	-21%	-8%	2%	0%
COc1cc(-c2nnc(NC(=O)CCS(=O)(=O)c3ccccc3)o2)cc(OC)c1OC	.	5	.	?	?	18µM*
COc1cc(/C=C/c2ccc3cccc(O)c3n2)cc(Cl)c1OC	0.79µM*	6	4.5µM*	4.6µM*	?	15µM*
COc1ccccc1CNC(=O)/C(C#N)=C/c1ccc(OC)c(OC)c1OC	?	-18	-14%	-11%	-24%	18µM*
COc1cccc(/C=C2/SC(=S)N(CCC(=O)N3CCOCC3)C2=O)c1	?	8	?	9%	-16%	?
CCCc1cc(C(=O)NNC(=S)NC2CCCCC2)cs1	3.5µM*	-8	?	27%	?	0%
O=C(O)C1=C[C@H](c2ccc(F)cc2)C[C@H](OCc2ccc(CO)cc2)O1	8%	17	2%	-9%	5%	-9%
O=C(Cc1cccs1)Nc1nnc(SCc2ccc(C(F)(F)F)cc2)s1	10µM*	-2	-13%	-12%	?	10%
Cc1ccc(/C=N/NC(=O)c2cc3c(ccc4ccccc43)o2)o1	.	-1	.	?	1%	?
COc1ccc(C2NN=C(c3ccc(C)cc3)S2)cc1OC (centres undefined)	2µM*	-10	?	5%	?	?
O=C(CN1CCc2ccccc2C1)Nc1ccc(OC(F)(F)F)cc1	22%	-2	-4%	14%	?	4%
COc1ccc(N2CCN(C(c3ccc(C)cc3)c3nnnn3C(C)(C)C)CC2)cc1 (centres undefined)	.	-12	.	.	.	.
Cc1cc(C)n(-c2nc3ccccc3c(=O)n2OCc2ccc(F)cc2)n1	?	-22	?	6%	?	2%
O=C(NCCN1C(=O)S/C(=C\c2ccccc2F)C1=O)C1=COCCO1	.	-3	.	4.1µM*	?	2.6µM*
CCOc1cc(CNCCO)cc(Br)c1OCc1ccccc1	-21%	15	-24%	?	?	15%

Screening results (PubChem BioAssay)
